Screens from PubChem.
MITF primary – human MITF inhibition, primary screen. O75030. AlphaScreen MITF homodimerization, bead proximity signal. inhibition, % at 2.6 µM. hit rate 0.91% among 650,000. AID 1259374; in the data active means inhibition above about 50%
TEAD-YAP inh – TEAD-YAP interaction inhibition. HEK-TIYL cells, TEAD-Gal4/YAP UAS-luciferase luminescence. inhibition, % at 9.12 µM. hit rate 1.4% among 640,000; in the data active means inhibition above about 32%
GPR151 activ – activators of human GPR151; hit rate 1% among 650,000; activation, % at 11.2 µM; PathHunter beta-arrestin GPR151 cells, luminescence; Q8TDV0; in the data active means activation above about 4.9%
FBW7 activator – activators of human E3 ligase FBW7 | Q969H0 | AlphaScreen FBW7–phospho-cyclin E peptide binding, activator screen | normalized activity (activation), % at 26.1 µM | hit rate 0.13% among 650,000 | AID 1259310; in the data active means normalized activity above about 1.9%;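 further: purified mutant Fbw7 with reduced substrate affinity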
GPR151 confirm – confirmation of human GPR151 activators; shares compounds with GPR151 activ; GPR151 PathHunter beta-arrestin cells, luminescence, 90 min; % of EA-reagent control over plate median; activation, % at 11.2 µM; 6,700 tested, under 10 active; AID 1508609;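 active means mean percent activation across replicates above the confirmation screen cutoff of 4.91%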
GPR119 counter – activates human GPR119 in a GPR151 counter-screen | shares compounds with GPR151 activ | GPR119 PathHunter beta-arrestin cells, luminescence, 90 min; 0 = compound-well median, 100 = enzyme-acceptor control | activation, % at 11.2 µM | hit rate 0.3% among 6,700 | AID 1508611;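 active means mean percent activation in the counterscreen above 29.09%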;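 further: counterscreen on off-target GPR119 to flag nonselective hits from the GPR151 activator screen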
Target sequence (Q8TDV5 whole entry, looked up): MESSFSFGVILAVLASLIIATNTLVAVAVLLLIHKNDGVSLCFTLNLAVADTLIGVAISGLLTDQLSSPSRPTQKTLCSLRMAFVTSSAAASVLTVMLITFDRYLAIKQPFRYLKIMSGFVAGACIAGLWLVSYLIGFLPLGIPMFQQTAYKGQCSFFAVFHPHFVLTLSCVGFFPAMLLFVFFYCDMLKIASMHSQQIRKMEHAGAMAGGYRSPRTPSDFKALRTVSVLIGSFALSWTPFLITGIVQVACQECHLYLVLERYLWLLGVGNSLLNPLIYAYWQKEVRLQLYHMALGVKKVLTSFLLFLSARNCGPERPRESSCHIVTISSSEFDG
Numbers stand for hits; - = inactive; . = no result shown; ! = a repeat was not active. Shown are actives, neighbours in structure and some others; about 3.5% of the full set was active somewhere.

SMILES	MITF primary	TEAD-YAP inh	GPR151 activ	FBW7 activator	GPR151 confirm	GPR119 counter
Cc1sc2nc(C3CC3)nc(SCC(N)=O)c2c1C	-	-	6.8	-	-	-
CCOC(=O)c1c(C)n(-c2ccccc2)c2ccc(OC(=O)c3ccc(C(=O)c4ccccc4)cc3)cc12	-	-	-	-	.	.
CCCOC(=O)CN1C(=O)c2ccc(C(=O)OCCC)cc2C1=O	-	-	-	-	.	.
COC(=O)c1ccccc1NC(=O)CN(c1cc(OC)ccc1OC)S(C)(=O)=O	-	-	5.6	-	-	-
CCOc1ccc(-c2cc(=O)c3ccccc3o2)cc1	-	-	-	-	.	.
c1ccc(N2CCN(Cc3ccccn3)CC2)cc1	-	-	-	-	.	.
Cc1nc(CNc2nncc(-c3ccc(Cl)cc3)n2)cs1	-	-	9.4	-	-	-
O=C1c2cccc([N+](=O)[O-])c2C(=O)N1Cc1ccco1	-	-	5.2	-	-	-
CCOC(=O)C1=C(C)NC(SCC(=O)Nc2cc(C)on2)=C(C#N)C1c1cccs1 (stereo not drawn)	-	-	5.8	-	-	-
CCC1CCCCN1CCN1C(=O)C2C(C(=O)Nc3cccc(C)c3)C3C=CC2(O3)C1C(=O)NC1CCCC(C)C1C (stereo not drawn)	-	-	12.9	-	-	-
O=C(CCN1N=C(c2ccccc2)CCC1=O)NCc1ccc2c(c1)OCO2	-	-	7.2	-	-	-
COCCCNC(=O)c1ccc(CNC(=O)c2ccc3c(c2)OCO3)cc1	-	-	5.7	-	-	-
C=CCNC(=O)c1ccc(OCC(=O)C2CC2)cc1	-	-	-	-	.	.
CN(CC(=O)O)c1nc2ccc([N+](=O)[O-])cc2s1	-	-	-	-	.	.
Cc1cc(C)c(C)c(S(=O)(=O)Nc2ccc(C(=O)NCc3ccccn3)cc2)c1C	-	-	-	-	.	.
COC(=O)c1c(NC(=O)CSc2nnc3cc(C)c4ccccc4n23)sc2c1CCC2	-	-	-	-	.	.
O=c1c2cc(-c3ccccc3)sc2ncn1-n1cccc1	-	-	7.7	-	-	-
CCCOc1ccc(C(=O)Nc2sc3c(c2C(=O)OCC)CCCC3)cc1	-	-	7.4	-	-	-
Cn1c(Nc2nc(NCCO)c3ncn(-c4ccsc4)c3n2)nc2ccccc21	-	-	-	-	.	.
CSC(=N)N	-	-	11.0!	-	-	-
N#CC1=C(N)NC(SCC(=O)Nc2ccccc2)=C(C#N)C12CCCCC2	-	-	-	-	.	.
CCCCSc1nnc2c(n1)OC(c1ccccc1OCC(=O)OCC)Nc1ccccc1-2 (stereo not drawn)	-	-	5.1	-	-	-
O=c1oc2ccc(Br)cc2cc1-c1csc(-c2ccccc2)n1	-	-	5.2	-	-	-
COCc1c(C#N)c(Cl)nc(C)c1[N+](=O)[O-]	-	-	-	-	.	.
CCc1nnc(NC(=O)CN2CCC(O)(c3ccccc3OC)CC2)s1	-	-	6.5	-	-	-
SMILES	MITF primary	TEAD-YAP inh	GPR151 activ	FBW7 activator	GPR151 confirm	GPR119 counter
Cc1c(-c2ccc(C3C4=C(CC(C)(C)CC4=O)OC4=C3C(=O)CC(C)(C)C4)o2)ccc([N+](=O)[O-])c1C	-	-	-	-	.	.
Cn1c(COc2ccccc2)c(C#N)c2ccccc21	-	-	-	-	.	.
Oc1ccc(Cl)cc1/C=N\Nc1nncc(-c2ccccc2)n1	-	-	7.4	-	-	-
FC(F)(F)c1ccc(Cn2cnc3c(Nc4ccc(N5CCOCC5)cc4)nc(-c4ccccc4)nc32)cc1	-	-	5.2	-	-	-
COc1ccc(C(=O)N(Cc2cccs2)C2CC(C)(C)NC(C)(C)C2)cc1	-	-	7.4	-	-	-
C(=N\Nc1ncnc2nc[nH]c12)/c1ccc(OCc2ccccc2)cc1	-	-	-	-	.	.
O=C(NCc1cccs1)C1CCCN(S(=O)(=O)c2cccc3cccnc23)C1 (stereo not drawn)	-	-	-	-	.	.
CC(C)c1cc(CNC(=O)c2cc(COc3cccc4cnccc34)on2)on1	-	-	-	-	.	.
COC(=O)c1c(NC(NC(C)=O)(C(=O)OC)C(F)(F)F)sc2c1CCCC2 (stereo not drawn)	-	-	-	-	.	.
COc1cccc(CC2(CO)CCN(Cc3cccn3-c3ncccn3)CC2)c1	-	-	12	-	-	-
CCN(CC)c1ccc(/C=N/Nc2nn[nH]n2)c(O)c1	-	-	-	-	.	.
CC(=O)Nc1ccc(-c2nc3ccc(C)cc3[nH]2)cc1	-	-	-	-	.	.
CC(C)Nc1cc(N(C)CCO)c2noc3c2c1C(=O)c1ccccc1-3	-	-	-	-	.	.
O=C(Nc1ccc2oc(=O)ccc2c1)c1ccc([N+](=O)[O-])cc1Cl	-	-	9.0	-	-	-
CC(=O)NC(=O)c1cc2ccccc2oc1=NCc1ccccc1	-	-	-	-	.	.
Cc1nc(NC2=NCN(Cc3cccnc3)CN2)nc2ccccc12	-	-	7.7	-	-	-
Cc1cc(C)n2nc(NCc3ccccc3Cl)nc2n1	-	-	5.1	-	-	-
Cc1ccccc1NC(=O)NC1(C(F)(F)F)Oc2ccc(Cl)cc2O1 (stereo not drawn)	-	-	-	-	.	.
O=C(c1cc(Cl)ccc1Cl)N(CCn1cccn1)c1nc2c(F)cccc2s1	-	-	6.1	-	-	-
Cc1cccnc1Nc1nc(-c2cccs2)cs1	-	-	-	-	.	.
NS(=O)(=O)c1ccc(NC(=O)CSc2ccc([N+](=O)[O-])cn2)cc1	-	-	7.9	-	-	-
Cc1ccc(C(=O)NC(=S)NCC(=O)c2ccccc2)cc1	-	-	-	-	.	.
CCOc1ccc(N2CC(C(=O)N3CCC4(CC3)NC(=O)c3ccccc3N4)CC2=O)cc1 (stereo not drawn)	-	-	5.1	-	-	-
CCCc1nc2ccccc2c(=O)n1-c1c(C)n(C)n(-c2ccccc2)c1=O	-	-	6.8	-	-	-
CCCCCCCCCCCCCCCC(=O)OCC(COP(=O)(O)OCC[N+](C)(C)C)OC(=O)CCCC(=O)O (stereo not drawn)	-	.	-	.	.	.
CC(=O)N1CCOc2cc(S(=O)(=O)N3CCC(C(N)=O)CC3)c(Cl)cc21	-	-	-	-	.	.
CC(=O)CC/C=C(\C)CCC=C(C)C	-	-	6.1	-	-	-
Cn1ccnc1CN1CCC(Oc2ccc(C(=O)NCc3ccncc3)cc2)CC1	-	-	5.2	-	-	-
